ERK EGF block: EGF-driven ERK pathway inhibition | HEK293-V1b, EGF-stimulated phospho-ERK AlphaScreen | Potency, µM (doses to about 11.5 µM), hits mostly inhibitors | 130,000 tested, 0.41% active | AID 1454; active means well fitted inhibition curve with a large enough effect; further: nearly all actives have a fitted effect of over 55% in size
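After overnight plating in 1% FBS, HEK293-V1b cells received test compound for half an hour, then a 5 min pulse of EGF (25 nM); ERK phosphorylation in lysates was read by bead-based AlphaScreen.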
Of the large screens only hits and unclear results are named; the others gave an inactive call. This excerpt belongs to a sample that is enriched for hits.

CC1(C)OC(=O)C(=NNc2ccccc2[N+](=O)[O-])C(=O)O1	none
Oc1[nH]c2ccccc2c1N=Nc1ccccc1	none
NCC1OC(OC2C(N)CC(N)[C@@H](O)[C@@H]2OC2O[C@H](CO)[C@@H](O[C@@H]3OC(CN)C(O)C(O)C3N)C2O)C(N)C(O)C1O (stereo not given in full)	none
O=[N+]([O-])c1ccc(N/N=C/c2ccccc2)c(F)c1	none
Cn1cc(/C=C2\SC(=O)N(c3ccc(O)cc3)C2=O)c2ccccc21	ERK EGF block 35.5µM
CCCC1OC2CC3C4CCC5=CC(=O)C=CC5(C)C4C(O)CC3(C)[C@]2(C(=O)CO)O1 (stereo not given in full)	none
O=C(Nc1ccc([N+](=O)[O-])cc1Cl)c1cc(Cl)ccc1O	none
COC(=O)[C@@]1(Cc2ccccc2)[C@H]2c3cc(C(=O)N4CCCC4)n(Cc4ccc(OC)c(OC)c4)c3C[C@H]2CN1C(=O)c1ccccc1	none
O=C(Nc1cccc(Cl)c1)c1cc(N=Nc2ccc([N+](=O)[O-])cc2Cl)ccc1O	ERK EGF block 14.1µM
CCN(CC)c1ccc(N=Nc2ncn[nH]2)cc1	none
COc1cc(OC)c2c(OC)c(-c3ccc4c(c3)OCO4)c(=O)oc2c1	none
O=C(Nc1cccc(Cl)c1)c1cccc(Oc2ccc([N+](=O)[O-])cc2Cl)c1	none
CCCn1c(C)nc2c(NCCCN(CCO)CCO)nc(C)nc21	none
CCN(CC)CCCC(C)n1c(-c2ccccc2)nc2c(NCCO)nc(C)nc21 (stereo not given)	none
Cc1ccc(CNC(=O)c2nn(C)c(C)c2[N+](=O)[O-])cc1	none
O=S(=O)(NC1c2cccc3cccc(c23)C1N1CCNCC1)c1ccc(Cl)cc1 (stereo not given)	none
O=[N+]([O-])c1ccccc1N/N=C1\CC2CC=CC12 (stereo not given)	ERK EGF block 12.6µM
CCCCC/C=C\C\C=C/C=C/C=C/[C@@H](SCC(NC(C)=O)C(=O)O)[C@@H](O)CCCC(=O)O (stereo not given in full)	none
CCCCCn1c(=O)c(-c2nc3ccccc3[nH]2)c(O)c2ccccc21	none
S=C1NCCc2ccccc2C1c1ccccc1Cl (stereo not given)	none
CCCCCS(=O)(=O)CCCCCCCCCCn1c(-c2ccc(O)cc2)c(C)c2cc(O)ccc21	ERK EGF block 14.1µM
CCCCCC(=O)c1ccc(O)cc1O	none
Cn1cc(/C=C2\SC(=O)N(c3ccccc3)C2=O)c2ccccc21	none
CC(C)C[C@@H](CC(=O)N[C@@H](CCCN)CC(=O)N[C@@H]1CCCC[C@H]1C(=O)N[C@H](CC(=O)N[C@@H](CCC(=O)O)CC(=O)O)Cc1c[nH]c2ccccc12)NC(=O)[C@@H]1CNCC[C@H]1N	none
CC1=C(/C=N/Nc2ccc([N+](=O)[O-])cc2[N+](=O)[O-])C(C)(C)CCC1	ERK EGF block 14.1µM
CCN(Cc1ccccc1)c1ccc(N=Nc2nn(C)c(C)c2[N+](=O)[O-])cc1	ERK EGF block 20µM
O=C(Nc1cccnc1)c1cccc(S(=O)(=O)N2CCc3ccccc32)c1	none
CNC(=O)[C@H]1O[C@@H](n2cnc3c(NCc4ccc(N)cc4)ncnc32)[C@H](O)[C@H]1O	none
CCN1C(=O)S/C(=C/c2cn(C)c3ccccc23)C1=O	none
O=C(Nc1cccc(F)c1)N1CCCC2(CCN(C(=O)c3ccco3)CC2)C1	none
CO[C@@]1(NC(=O)Cc2cccs2)C(=O)N2C(C(=O)O)=C(COC(N)=O)CSC21 (stereo not given in full)	none
CCC1=C2CC[C@H]3C(=O)N(c4ccccc4)C(=O)[C@H]3[C@H]2[C@@]2(Cc3ccccc3)C(=O)N(CC(=O)OC)C(=O)N2C1=O	none
CCN(CC)c1ccc(N=Nc2nn(C)c(C)c2[N+](=O)[O-])cc1	ERK EGF block 15.8µM
COc1cccc([C@@H]2Oc3ccc(Br)cc3[C@H](O)[C@H]2O)c1	none
Oc1ccc2ccccc2c1N=Nc1ccc(F)cc1	ERK EGF block 12.6µM
O=C(N/N=C1\CC2CC=CC12)c1ccccc1Cl (stereo not given)	none
O=C(Nc1cccnc1)c1ccc(Cl)c(S(=O)(=O)N2CCc3ccccc32)c1	ERK EGF block 25.1µM
CCCCCCCCC#CCC#CCC#CCCCC(=O)O	none
Nc1ccccc1Nc1ccc([N+](=O)[O-])cc1[N+](=O)[O-]	none
O=S(=O)(c1ccccc1)N1CCC[C@@]2(CCN(c3ccncc3)C2)C1	none
Oc1[nH]c2ccccc2c1N=Nc1ccc(F)cc1	none
C[C@H]1C(O)[C@@]23CCC4C5(C=[N+](CCO)C[C@]4(C)CCC5)C2C[C@@H]1C3 (stereo not given in full)	none
CC1=CC[C@@]2(CO)COC(c3ccccc3O)C1C2 (stereo not given in full)	none
CCN(Cc1ccccc1)c1ccc(/C=N/NS(=O)(=O)c2ccc(C)c([N+](=O)[O-])c2)cc1	none
O=C(NC1=NCCS1)c1ccc(Cl)c(S(=O)(=O)N2CCc3ccccc32)c1	none
Cc1c(Cl)c([N+](=O)[O-])nn1CCCC(=O)N(Cc1ccccc1)Cc1ccccc1	none
Clc1cccc2c1Sc1ccccc1CC2N1CCNCC1 (stereo not given)	ERK EGF block 28.2µM
